# Sampled rows, rich in hits. Any-hit rate of the full collection: about 1.4%.
# AmpC no deterg – inhibitors of E. coli AmpC beta-lactamase without detergent; AID 485341; P00811; Potency, µM (highest dose often 57.1 µM), for the others: top-dose activity change, negative = inhibition, actives largely listed as inhibitors; AmpC nitrocefin hydrolysis, absorbance 480 nm, 0.0001% Triton; hit rate 0.52% among 330,000;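 note: potency is the fitted concentration of half-maximal effect; plate controls were no compound for no effect and no enzyme for full effect; nearly all actives have a fitted effect of over 20% in size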
# Target sequence (P00811 whole entry, looked up): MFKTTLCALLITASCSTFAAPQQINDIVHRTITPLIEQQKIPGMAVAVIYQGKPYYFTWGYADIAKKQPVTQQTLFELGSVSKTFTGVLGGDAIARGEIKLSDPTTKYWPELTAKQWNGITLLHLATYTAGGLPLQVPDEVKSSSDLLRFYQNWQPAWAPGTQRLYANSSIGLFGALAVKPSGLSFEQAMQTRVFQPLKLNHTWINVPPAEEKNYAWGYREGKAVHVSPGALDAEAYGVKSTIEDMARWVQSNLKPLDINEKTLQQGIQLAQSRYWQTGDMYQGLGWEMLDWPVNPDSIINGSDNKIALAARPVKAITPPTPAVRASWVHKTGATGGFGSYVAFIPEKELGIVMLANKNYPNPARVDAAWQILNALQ
#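 AmpC (5.3 nM in the dispensed reagent) in 20 mM phosphate pH 7.0 with 0.01% (detergent screen) or 0.0001% Triton X-100 was preincubated with compounds for 15 min at room temperature. Nitrocefin was then added from an 800 uM solution, and hydrolysis was followed at 480 nm.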
# AmpC detergent – inhibitors of E. coli AmpC beta-lactamase with detergent. Potency, µM (series often up to 114 µM), for the others: at the highest dose activity change, negative = inhibition, most hits filed as inhibitors. hit rate 0.041% among 370,000. P00811. AID 485294. AmpC hydrolysis of nitrocefin, absorbance 480 nm, 0.01% Triton;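 note: potency is the fitted concentration of half-maximal effect; 0% = no-compound wells and -100% = no-enzyme wells; nearly all actives have a fitted effect of over 25% in size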
#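 AmpC (5.3 nM in the dispensed reagent) in 20 mM phosphate pH 7.0 with 0.01% (detergent screen) or 0.0001% Triton X-100 was preincubated with compounds for 15 min at room temperature. Nitrocefin was then added from an 800 uM solution, and hydrolysis was followed at 480 nm.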
# NS1 function inh – inhibitors of influenza NS1 protein function | AID 2326 | Potency, µM (doses to about 46.1 µM), for the others: at the highest dose activity, positive = more growth | hit rate 0.4% among 270,000; calls by dose curve; note: potency is the fitted concentration of half-maximal effect; actives are rising curves; nearly all actives have a fitted effect of over 50% in size
#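 In this qHTS, NS1 from influenza A is expressed in budding yeast, where it slows growth. Cells are switched from glucose to 2% galactose medium (pH 6.0, -URA), treated with compound, and growth recovery is read at OD600.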
# SARS PLP yeast – inhibitors of SARS-CoV papain-like protease in yeast; S. cerevisiae expressing SARS-CoV PLpro, growth rescue; Potency, µM (series often up to 32.9 µM), inactives show top-dose activity, positive = growth rescue, usual class: activators; hit rate 0.19% among 330,000; AID 485353; calls by dose curve; note: potency is the fitted concentration of half-maximal effect; 0% is about no effect; nearly all actives have a fitted effect of over 55% in size
# FBPA Giardia inh – Giardia lamblia aldolase inhibition; AID 2451; purified Giardia FBPA; Potency, µM (series often up to 59.6 µM), for the others: at the top dose activity, negative = inhibition, hits mostly inhibitors; A8B2U2; hit rate 0.71% among 290,000; note: potency is the fitted concentration of half-maximal effect; % is set by controls: 0 for no effect and ±100 for the full control effect; nearly all actives have a fitted effect of over 55% in size
# Target sequence (A8B2U2 whole entry, looked up): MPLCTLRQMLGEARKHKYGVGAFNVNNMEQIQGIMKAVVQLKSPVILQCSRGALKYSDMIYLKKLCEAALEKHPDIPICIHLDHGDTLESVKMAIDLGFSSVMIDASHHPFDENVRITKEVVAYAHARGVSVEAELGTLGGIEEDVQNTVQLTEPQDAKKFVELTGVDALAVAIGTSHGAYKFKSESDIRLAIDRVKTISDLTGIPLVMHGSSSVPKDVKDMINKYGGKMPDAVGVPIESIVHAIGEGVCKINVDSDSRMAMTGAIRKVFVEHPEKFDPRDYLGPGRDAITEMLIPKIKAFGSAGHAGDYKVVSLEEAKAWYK
#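 Giardia FBPA (40 nM reagent) was preincubated 10 min at RT with compound (up to 57.5 uM final), then substrate plus GAPDH/TPI/NAD/arsenate coupling system with diaphorase/resazurin was added; resorufin fluorescence (525/598 nm) was read after 20 min.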
# NS1 inh valid – validation of influenza NS1 protein function inhibitors; 1,400 tested, under 10 active; activity change, negative = inhibition, % at 32.9 µM; influenza NS1 function cell assay, 15-point titration; AID 492980; shares compounds with NS1 function inh; calls by dose curve; note: 0% is about no effect
# PR8 titer – influenza NS1 inhibitors: inhibition of influenza A/PR/8/34 replication | shares compounds with NS1 function inh | MDCK infected influenza A/PR/8/34, virus titer TCID50; stronger effect = lower value | hit rate 30% among 95 | virus titer (log TCID50), log10 TCID50 at 5 µM; call rule not given here
# The depositor's hits bear a star; ? = inconclusive; . = no result given. Unless noted, calls come from the whole dose curve; as a rule, active = well fitted curve in the direction sought with a large enough effect; inconclusive = small, poorly fitted or top-dose-only effect, or another doubt; inactive = no such curve, though single readings can be large; an effect the other way counts as inactive or inconclusive.
SMILES,AmpC no deterg,AmpC detergent,NS1 function inh,SARS PLP yeast,FBPA Giardia inh,NS1 inh valid,others
O=C(Nc1nnc(C2=COCCO2)o1)c1ccc(Cl)cc1,-5%,-8%,-41%,-7%,20%,.,
O=C(NCc1ccccc1)c1ncn(Cc2ccccc2)c1C(=O)NCc1ccccc1,-31%,-5%,.,1%,.,.,
CSc1n[nH]c(N)c1S(=O)(=O)c1ccc(Cl)cc1,-6%,3%,3%,1%,-14%,.,
CCC(C)OC(=O)c1[nH]c2c(c1C)C(=O)CC(c1ccc(N(C)C)cc1)C2 (stereo not given),-3%,?,10µM*,-18%,-26%,-24,
COc1cccc(N2CC(O)=C(c3ccccc3)C2=N)c1,-5%,5%,7.1µM*,18%,1%,1,
CC[C@@H](CS(=O)(=O)O)[N+](=O)[O-],.,.,0%,.,.,.,
COc1ccc(C2c3sc(=O)[nH]c3SC3C(=O)N(c4ccccc4)C(=O)C32)cc1 (stereo not given),?,?,-35%,-1%,-17%,.,
Cc1cc(NC(=O)c2ccccc2)ncc1NC(=O)c1ccco1,-3%,-1%,?,-25%,?,-23,
COCCN1C=C(C(=O)OC)C(c2ccc3c(c2)OCO3)C(C(=O)OC)=C1,28%,-16%,0%,10%,2%,.,
Cc1cc(-c2ccc(/C=N/n3cnnc3)o2)c(C)c([N+](=O)[O-])c1,-15%,-5%,-3%,-2%,0%,.,
Cc1ccc(N2C(=O)CC(N(O)C3CC(=O)N(c4ccc(C)cc4)C3=O)C2=O)cc1 (stereo not given),-15%,4%,20µM*,-5%,-1%,?,
Cc1nnc(-c2cccc(Br)c2)c2cn(-c3cccc(Br)c3)nc12,2%,-2%,8.9µM*,1%,-4%,1,
C=CCOc1ccc(-c2n[nH]c(=S)o2)cc1,-34%,-9%,-59%,-4%,3%,.,
CCOC(=O)c1c(C)[nH]c(C)c1S(=O)(=O)N1CCN(c2cc(Cl)ccc2C)CC1,.,-4%,.,.,.,.,
CC(C)CC(=O)NC(NC(=S)Nc1sc2c(c1C#N)CCCC2)C(Cl)(Cl)Cl (stereo not given),-37%,1%,7.1µM*,-2%,7%,-12,PR8 titer=8.3
c1ccc(CC2CNc3ccccc3CN2)cc1 (stereo not given),-23%,-2%,0.89µM*,8%,1%,-26,
Cc1cccc(NC(=O)c2cc(NC(=O)c3ccccc3)ccc2N2CCCCC2)c1,1%,-12%,?,-2%,1%,2,PR8 titer=8.5
Cc1ccc(Sc2ncccc2C(=O)O)cc1C,-17%,6%,?,-3%,0%,0,
Cc1ccc(-c2csc(N3CCC(NS(=O)(=O)c4ccc5c(c4)OCCO5)CC3)n2)cc1,7%,-1%,?,-5%,-8%,-1,PR8 titer=7.7
COc1cccc(N2CC(O)=C(c3nc4ccccc4s3)C2=N)c1,-36%,-3%,-3%,1%,-6%,.,
CCc1cccc(C)c1NC(=O)Cn1c(NCCO)nc2ccccc21,-26%,-4%,-3%,12%,1%,.,
COc1ccccc1NCC(=O)N/N=C/c1cccnc1,0%,1%,3.2µM*,0%,-17%,32,
CN1C(=O)C(c2nnc(Nc3cccc4ccccc34)s2)C2CC1(C)Oc1ccccc12 (stereo not given),-13%,-5%,11µM*,11%,-8%,-21,
COC(=O)c1c(NC(=O)CN2C(=O)c3ccccc3C2=O)sc(Cc2ccc3c(c2)OCO3)c1C,-59%,?,10µM*,3%,4%,-37,
Cc1cccc(C)c1N1CC(c2nc3ccccc3n2CC(=O)OC(C)C)CC1=O (stereo not given),.,23%,.,.,.,.,
SMILES,AmpC no deterg,AmpC detergent,NS1 function inh,SARS PLP yeast,FBPA Giardia inh,NS1 inh valid,others
N#CCCN(C(=O)CSc1nc2ccccc2c(=O)[nH]1)c1ccc(F)cc1,-6%,.,.,4%,.,.,
Cc1c(C(=O)OC2CCCCCC2)[nH]c2c1C(=O)CC(c1ccc(N(C)C)cc1)C2 (stereo not given),.,-6%,.,.,.,.,
COc1cc(C(=S)N2CCCC2)cc(OC)c1O,-6%,-1%,4µM*,15%,-11%,6,
Cc1ccc(-c2csc(N)n2)s1,-21%,?,?,-21%,-29%,-33,
CCOC(=O)c1ccc(N2C(=O)c3n[nH]c(C)c3C2c2ccc(OC)cc2OC)cc1 (stereo not given),29%,-2%,5µM*,10%,6%,-9,
CNS(=O)(=O)c1ccc(C)cc1,-32%,-10%,?,0%,-11%,13,
Cn1nc(-c2ccccc2)c(C#N)c1Sc1cccc(Cl)c1,-8%,-3%,?,-4%,1%,-14,
O=C(NCc1cc(C(F)(F)F)cc(C(F)(F)F)c1)C12CN(Cc3ccccc3)CC1C(c1cccc([N+](=O)[O-])c1)=NO2 (stereo not given),-9%,-1%,22µM*,-2%,-5%,-18,PR8 titer=7.3*
Cc1cc(C)cc(NC(=O)CSc2nc3c(oc4ccccc43)c(=O)n2-c2ccccc2)c1,-1%,?,5µM*,-6%,-6%,?,
COC(=O)COc1ccc(NC(=O)c2ccco2)cc1,-5%,3%,1%,0%,-1%,.,
CC(=O)Oc1c(Br)cc(N(C(C)=O)S(=O)(=O)c2ccccc2)c2ccccc12,-8%,0%,-9%,-8%,28µM*,.,
COc1ccccc1C(=O)NCCn1cc(SCC(=O)Nc2nnc(C)s2)c2ccccc21,53%,5%,13µM*,5%,1%,11,
COc1cc(NC(=O)c2ccccc2)c(OC)cc1NC(C)=O,-14%,-10%,?,-3%,-18%,1,
CC1(C)SC(=S)N(NC(=O)Nc2ccccc2)C1N(O)C(=O)Nc1cccc2ccccc12 (stereo not given),-10%,9%,22µM*,4%,-22%,9,
Cc1ccc(/C=N/NC(=O)CN(Cc2ccccc2)S(=O)(=O)c2ccc3c(c2)OCCO3)cc1,-19%,-12%,13µM*,-3%,-2%,2,PR8 titer=8.5
C/C(CC(=O)N1CCN(C=O)CC1)=N\NC(=O)c1ccc(Cl)cc1,-15%,5%,-6%,-1%,-11%,.,
